ChEMBL document CHEMBL1961873, “Compounds: GSK PKIS; Assays: Nanosyn kinase panel” (2012)

Assays:
[1] = target: Tyrosine-protein kinase SYK (Homo sapiens) (UniProt P43405); details: at 1 µM
[2] = target: T1, Tyrosine-protein kinase Tec (Homo sapiens) (UniProt P42680); details: at 0.1 µM
T1 sequence (whole entry): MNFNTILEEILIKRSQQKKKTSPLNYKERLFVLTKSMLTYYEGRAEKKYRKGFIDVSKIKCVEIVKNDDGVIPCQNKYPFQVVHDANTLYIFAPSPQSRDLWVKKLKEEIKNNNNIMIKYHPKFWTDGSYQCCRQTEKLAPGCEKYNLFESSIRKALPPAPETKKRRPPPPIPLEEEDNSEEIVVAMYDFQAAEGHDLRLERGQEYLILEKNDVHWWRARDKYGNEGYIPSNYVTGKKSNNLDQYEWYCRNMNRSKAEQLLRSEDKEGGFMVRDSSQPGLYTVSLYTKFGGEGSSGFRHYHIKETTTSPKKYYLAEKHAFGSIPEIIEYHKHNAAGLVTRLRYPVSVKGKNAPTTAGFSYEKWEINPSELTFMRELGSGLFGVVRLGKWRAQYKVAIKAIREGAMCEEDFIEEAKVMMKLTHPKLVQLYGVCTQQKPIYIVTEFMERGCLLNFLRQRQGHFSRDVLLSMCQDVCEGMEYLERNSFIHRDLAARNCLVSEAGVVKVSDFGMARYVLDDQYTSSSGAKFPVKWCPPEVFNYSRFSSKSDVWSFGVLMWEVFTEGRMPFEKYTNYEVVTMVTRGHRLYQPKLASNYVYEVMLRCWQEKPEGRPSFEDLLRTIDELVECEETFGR

[3] = target: T1, Tyrosine-protein kinase Tec (Homo sapiens); details: at 1 µM
[4] = target: Angiopoietin-1 receptor (Homo sapiens) (UniProt Q02763); details: at 0.1 µM
Angiopoietin-1 receptor (Homo sapiens), sequence (Q02763 whole entry): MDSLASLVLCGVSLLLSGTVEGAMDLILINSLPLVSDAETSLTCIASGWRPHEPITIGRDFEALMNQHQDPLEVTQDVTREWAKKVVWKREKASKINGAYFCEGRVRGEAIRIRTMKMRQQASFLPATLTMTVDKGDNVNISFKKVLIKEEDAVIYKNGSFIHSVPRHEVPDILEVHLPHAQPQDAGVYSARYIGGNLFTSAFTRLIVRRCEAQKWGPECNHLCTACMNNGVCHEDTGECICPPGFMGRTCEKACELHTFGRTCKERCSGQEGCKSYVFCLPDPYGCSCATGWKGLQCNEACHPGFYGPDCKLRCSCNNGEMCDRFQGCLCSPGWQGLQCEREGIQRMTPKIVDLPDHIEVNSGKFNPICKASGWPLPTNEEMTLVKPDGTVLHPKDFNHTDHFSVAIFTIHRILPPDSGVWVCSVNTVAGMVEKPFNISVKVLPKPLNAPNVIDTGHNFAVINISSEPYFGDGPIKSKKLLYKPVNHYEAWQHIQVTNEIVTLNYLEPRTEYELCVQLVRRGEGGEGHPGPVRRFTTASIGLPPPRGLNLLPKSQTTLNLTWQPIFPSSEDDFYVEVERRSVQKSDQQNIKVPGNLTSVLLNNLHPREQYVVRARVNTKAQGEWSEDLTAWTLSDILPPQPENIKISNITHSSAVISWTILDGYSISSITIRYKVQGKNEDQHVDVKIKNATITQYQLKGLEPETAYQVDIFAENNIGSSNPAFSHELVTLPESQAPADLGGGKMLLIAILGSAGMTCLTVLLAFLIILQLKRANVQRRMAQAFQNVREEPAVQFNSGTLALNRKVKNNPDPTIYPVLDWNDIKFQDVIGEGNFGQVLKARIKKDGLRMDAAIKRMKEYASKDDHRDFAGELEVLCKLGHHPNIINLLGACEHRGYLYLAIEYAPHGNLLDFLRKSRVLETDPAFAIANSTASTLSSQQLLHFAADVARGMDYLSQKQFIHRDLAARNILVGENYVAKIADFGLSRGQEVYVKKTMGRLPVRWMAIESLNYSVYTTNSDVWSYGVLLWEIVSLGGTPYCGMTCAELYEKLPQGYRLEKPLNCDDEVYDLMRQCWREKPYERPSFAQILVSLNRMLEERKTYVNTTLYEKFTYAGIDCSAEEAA

[5] = target: Angiopoietin-1 receptor (Homo sapiens) (UniProt Q02763); details: at 1 µM
[6] = target: T2, Non-receptor tyrosine-protein kinase TNK1 (Homo sapiens) (UniProt Q13470); details: at 0.1 µM
T2 sequence (whole entry): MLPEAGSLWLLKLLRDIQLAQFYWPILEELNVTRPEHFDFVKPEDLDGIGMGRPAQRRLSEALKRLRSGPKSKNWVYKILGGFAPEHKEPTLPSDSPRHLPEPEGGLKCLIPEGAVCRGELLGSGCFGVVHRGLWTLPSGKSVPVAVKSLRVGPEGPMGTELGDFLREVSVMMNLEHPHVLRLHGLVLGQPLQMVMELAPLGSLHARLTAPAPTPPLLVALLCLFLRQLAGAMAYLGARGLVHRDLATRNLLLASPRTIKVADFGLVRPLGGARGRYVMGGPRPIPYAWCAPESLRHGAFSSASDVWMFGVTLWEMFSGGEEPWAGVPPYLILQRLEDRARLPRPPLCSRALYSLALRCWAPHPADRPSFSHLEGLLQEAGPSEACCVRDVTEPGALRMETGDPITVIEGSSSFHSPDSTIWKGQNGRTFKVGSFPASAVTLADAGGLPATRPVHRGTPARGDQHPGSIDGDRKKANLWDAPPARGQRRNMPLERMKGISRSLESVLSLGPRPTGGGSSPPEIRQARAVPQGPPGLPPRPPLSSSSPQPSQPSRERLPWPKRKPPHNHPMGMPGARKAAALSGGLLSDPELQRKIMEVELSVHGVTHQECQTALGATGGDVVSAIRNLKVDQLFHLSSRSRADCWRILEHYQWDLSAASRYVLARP

[7] = target: T2, Non-receptor tyrosine-protein kinase TNK1 (Homo sapiens); details: at 1 µM
[8] = target: Activated CDC42 kinase 1 (Homo sapiens) (UniProt Q07912); details: at 0.1 µM
Activated CDC42 kinase 1 (Homo sapiens), sequence (Q07912 whole entry, looked up): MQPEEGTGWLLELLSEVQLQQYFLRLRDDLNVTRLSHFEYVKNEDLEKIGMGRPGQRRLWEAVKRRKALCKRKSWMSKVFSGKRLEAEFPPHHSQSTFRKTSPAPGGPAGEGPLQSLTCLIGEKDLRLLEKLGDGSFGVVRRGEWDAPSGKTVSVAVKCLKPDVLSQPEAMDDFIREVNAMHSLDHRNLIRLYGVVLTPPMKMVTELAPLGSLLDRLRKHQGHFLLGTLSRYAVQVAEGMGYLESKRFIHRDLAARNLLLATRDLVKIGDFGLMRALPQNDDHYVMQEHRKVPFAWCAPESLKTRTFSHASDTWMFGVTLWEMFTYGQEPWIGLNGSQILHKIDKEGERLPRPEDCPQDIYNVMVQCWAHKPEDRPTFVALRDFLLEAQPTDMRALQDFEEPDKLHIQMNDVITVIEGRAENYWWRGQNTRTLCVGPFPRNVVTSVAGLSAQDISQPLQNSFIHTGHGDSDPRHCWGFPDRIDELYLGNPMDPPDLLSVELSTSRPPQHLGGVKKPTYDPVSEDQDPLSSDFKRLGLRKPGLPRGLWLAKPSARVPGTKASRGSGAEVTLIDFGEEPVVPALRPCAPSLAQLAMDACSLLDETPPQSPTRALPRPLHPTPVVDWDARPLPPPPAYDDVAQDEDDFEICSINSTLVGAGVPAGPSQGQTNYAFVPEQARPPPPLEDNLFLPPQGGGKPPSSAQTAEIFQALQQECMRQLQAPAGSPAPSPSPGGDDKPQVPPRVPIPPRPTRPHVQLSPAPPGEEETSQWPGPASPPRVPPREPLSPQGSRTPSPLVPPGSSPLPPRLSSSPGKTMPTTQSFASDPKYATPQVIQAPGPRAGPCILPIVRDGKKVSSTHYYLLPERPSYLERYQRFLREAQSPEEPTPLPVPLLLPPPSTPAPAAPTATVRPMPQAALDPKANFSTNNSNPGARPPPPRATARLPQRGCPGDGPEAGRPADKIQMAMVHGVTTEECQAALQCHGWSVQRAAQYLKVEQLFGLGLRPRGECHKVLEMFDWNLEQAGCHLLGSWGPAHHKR

[9] = target: Activated CDC42 kinase 1 (Homo sapiens) (UniProt Q07912); details: at 1 µM
[10] = target: High affinity nerve growth factor receptor (Homo sapiens) (UniProt P04629); details: at 0.1 µM;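 further: each value is a mean of replicate percent inhibition readings against TRKA kinase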
High affinity nerve growth factor receptor (Homo sapiens), sequence (P04629 33-796 limits assumed): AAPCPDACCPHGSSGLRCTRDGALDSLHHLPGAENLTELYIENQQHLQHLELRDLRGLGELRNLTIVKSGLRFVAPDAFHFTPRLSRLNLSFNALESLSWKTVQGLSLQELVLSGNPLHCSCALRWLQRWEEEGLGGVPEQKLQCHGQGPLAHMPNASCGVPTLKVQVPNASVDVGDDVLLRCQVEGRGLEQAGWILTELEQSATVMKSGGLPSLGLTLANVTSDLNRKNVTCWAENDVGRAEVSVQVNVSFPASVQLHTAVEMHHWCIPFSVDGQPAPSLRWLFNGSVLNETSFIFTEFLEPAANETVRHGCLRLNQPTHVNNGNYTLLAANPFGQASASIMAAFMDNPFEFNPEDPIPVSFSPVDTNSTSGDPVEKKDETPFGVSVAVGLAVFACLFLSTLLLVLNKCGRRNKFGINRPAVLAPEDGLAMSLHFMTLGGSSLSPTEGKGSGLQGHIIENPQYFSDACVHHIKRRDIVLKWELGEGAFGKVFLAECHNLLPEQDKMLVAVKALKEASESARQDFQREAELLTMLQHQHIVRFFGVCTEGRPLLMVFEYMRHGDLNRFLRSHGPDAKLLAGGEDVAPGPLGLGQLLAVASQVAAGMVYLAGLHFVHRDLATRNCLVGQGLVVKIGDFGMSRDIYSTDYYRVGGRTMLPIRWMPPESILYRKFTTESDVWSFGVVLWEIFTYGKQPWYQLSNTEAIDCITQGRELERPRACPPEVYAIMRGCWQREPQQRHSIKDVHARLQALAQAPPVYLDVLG

Structure (SMILES)	inhibition [1] [%]	inhibition [2] [%]	inhibition [3] [%]	inhibition [4] [%]	inhibition [5] [%]	inhibition [6] [%]	inhibition [7] [%]	inhibition [8] [%]	inhibition [9] [%]	inhibition [10] [%]
CS(=O)(=O)Nc1cccc(-c2ccc3c(NC(=O)C4CC4)n[nH]c3c2)c1	0.89	2.55	3.97	1.52	7.04	2.45	-6.75	-0.85	-2.06	-1.92
CC(C)c1ccc(Nc2nccc(-c3cnn4ncccc34)n2)cc1	9.02	2.28	7.14	2.92	4.32	5.68	49.3	0.39	2.14	3.65
O=S(=O)(CCOCc1ccc(-c2ccc3ncnc(Nc4ccc(OCc5cccc(F)c5)c(Cl)c4)c3c2)o1)c1ccccc1	1.2	0.41	0.9	3.25	2.48	1.59	5.35	-0.03	-0.95	-0.1
Cc1ccc2c(-c3ccnc(Nc4cccc(C(F)(F)F)c4)n3)c(-c3ccccc3)nn2n1	-5.34	8.8	38.3	3.55	8.11	2.78	19.5	0.98	2.35	1.79
O=C1Nc2ccccc2/C1=C/Nc1ccc2[nH]c(=O)[nH]c2c1	-5.15	9.34	13.8	5.76	9.19	4.65	21.3	1.41	4.86	11.6
OCc1ccc(-c2nc(-c3ccccn3)c(-c3ccc4c(c3)OCO4)[nH]2)cc1	-0.31	7.61	11.1	2.48	6.23	5.37	-4.68	1.72	2.78	3.27
Cc1ccc2c(c1)/C(=N/Nc1ccc(S(N)(=O)=O)cc1)C(=O)N2	-2.83	1.52	4.33	-0.15	2.63	-2.23	3.63	-0.48	-0.62	-1.8
ON=C1CCc2cc(-c3nc(C4CCNCC4)[nH]c3-c3ccncc3)ccc21	0.36	1.46	2.88	1.37	1.77	-4.28	-5.17	-0.93	-2.5	-3.45
COc1ccc(-c2nn3ncccc3c2-c2ccnc(Nc3cccc(C(F)(F)F)c3)n2)cc1	-2.11	1.14	4.73	2.11	9.2	7.47	9.47	0.73	0.85	1.79
Cc1cc(-c2ccccn2)cc(C)c1/C=C/c1cncc(-c2nn[nH]n2)c1	-0.42	4.67	12.4	2.01	8.32	9.02	50.8	0.32	2.33	2.23
Cc1ccc(NC(=O)CC2CC2)cc1-c1ccc(C(=O)NCC2CC2)cc1	0.5	5.07	8.67	2.75	6.74	2.27	10.1	0.82	3.94	3.3
COc1cc2ncnc(Nc3ccc4c(cnn4Cc4ccccc4)c3)c2cc1OC	0.48	3.95	17.7	4.78	10.2	7.1	35.6	0.51	4.91	0.45
Oc1cccc(-c2nc(-c3ccccc3)[nH]c2-c2ccncc2)c1	1.53	5.02	9.92	3.23	15.7	3.62	12.3	1.47	2.85	3.43
C[C@@H](Oc1cc(-n2cnc3ccc(OC[C@@H](O)CO)cc32)sc1C(N)=O)c1ccccc1Cl	0.64	-0.35	-0.09	2.55	14.6	-0.47	18.2	-0.26	2.04	0.33
CN(C)C(=O)O[C@@H]1CN[C@@H](C#Cc2cc3ncnc(Nc4ccc(OCc5cccc(F)c5)c(Cl)c4)c3s2)C1	0.74	2.88	6.39	1.52	4.73	0.44	8.64	-0.35	-0.22	-3.09
COC(=O)c1ccc2c(c1)C(=Cc1cc(Br)c(O)c(Br)c1)C(=O)N2	-1.69	9.11	7.75	3.09	3.01	25.5	70.2	0.88	8.96	2.4
